Assay results: PubChem BioAssay (EPA / NIEHS)
“And” between values parts separate entries of the source, which are not always exact repeats. Equal entries are not always repeated. More than one record can exist for a structure, and the calls need not agree. The source made the active and inactive calls. The calls were made as follows: active = hit-call score of the fitted dose curve at least 0.9, where 1 is the maximum; inactive = score below 0.9.

assay: ATG_PBREM_CIS: Attagene CIS-FACTORIAL HepG2 Assay for human Phenobarbital-responsive Enhancer Module (PBREM) (AID 2282955); settings: HepG2 PBREM cis-reporter, Attagene multiplexed transcription; actives raise or lower the signal
Experimental: ATG_CIS is a cell-based, multiplexed-readout assay that uses HepG2, a human liver cell line, with measurements taken at 24 hours after chemical dosing in a 24-well plate.ATG_PBREM_CIS is one of 52 assay component(s) measured or calculated from the ATG_CIS assay. It is designed to make measurements of mRNA induction, a form of inducible reporter, as detected with fluorescence intensity signals by Reverse transcription polymerase chain reaction (RT-PCR) and Capillary electrophoresis technology.Data from the assay component ATG_PBREM_CIS was analyzed into 1 assay endpoint. This assay endpoint, ATG_PBREM_CIS, was analyzed with bidirectional fitting relative to DMSO as the negative control and baseline of activity. Using a type of inducible reporter, measures of mRNA for gain or loss-of-signal activity can be used to understand the reporter gene at the transcription factor-level as they relate to the gene NR1I3. Furthermore, this assay endpoint can be referred to as a primary readout, because this assay has produced multiple assay endpoints where this one serves a reporter gene function. To generalize the intended target to other relatable targets, this assay endpoint is annotated to the nuclear receptor intended target family, where the subfamily is non-steroidal.
Human liver HepG2 cells are transiently transfected with multiple reporter transcription units (MRTUs) in 6-well plates using FuGene 6 reagent (Roche; 3 ml FuGene/1 mg DNA). The MRTU constructs are regulated by a cis-regulating element (promoter). […] A major difference between the CIS and TRANS system is that in CIS activities of endogenous TFs are measured, whereas the TRANS assay evaluates changes in activities of exogenous, chimeric NR-Gal4 proteins. […] At the end of 24 hour incubation, total RNA was isolated using TriZol reagent (Invitrogen). The isolated RNA is then reverse-transcribed using oligo(dT) primer and Mo-MLV reverse transcriptase (Invitrogen) with DNAse I (Ambion) treatment for 30 min. The one-tenth of the produced cDNA was amplified by PCR using Taq DNA polymerase (Invitrogen) and two reporter sequence-specific primers. The PCR products were fluorescently labeled by primer extension with 6-arboxyfluorescein (6-FAM) 5'-labeled reporter sequence-specific primer (2 min at 95 C, 20 s at 68 C and 10 min at 72 C) and these products were digested with 5U of HpaI (New England Biolabs) for 2h at 37 C. The fragments were purified using Qiaquick PCR columns (Qiagen), analyzed on an ABI 3130xL genetic analyzer (Applied Biosystems) with peak positions identified by using a set of X-rhodamine (ROX)-labeled MapMarker1000 molecular weight standards (BioVentures). The raw capillary electrophoresis data was processed using Attagraph software (Attagene).

SMILES	outcome	AC50
CC[C@H](C)[C@H]1O[C@]2(C=C[C@@H]1C)C[C@@H]1C[C@@H](C/C=C(\C)[C@@H](O[C@H]3C[C@H](OC)[C@@H](O[C@H]4C[C@H](OC)[C@@H](O)[C@H](C)O4)[C@H](C)O3)[C@@H](C)/C=C/C=C3\CO[C@@H]4[C@H](O)C(C)=C[C@@H](C(=O)O1)[C@]34O)O2 (tested in a mixture with another compound)	inactive	
Oc1cc(Cl)ccc1Oc1ccc(Cl)cc1Cl	inactive	2.91 µM (active) and 3.38 µM (active) and 17.3 µM (active)
OCCOc1ccccc1	inactive	
CC1(c2ccc(Oc3ccccc3)cc2)OC(=O)N(Nc2ccccc2)C1=O (stereo not given)	inactive	
Clc1ccccc1-c1nnc(-c2ccccc2Cl)nn1	inactive	
CCOC1Oc2ccc(OS(C)(=O)=O)cc2C1(C)C (stereo not given)		34 µM (active)
C[C@H]1[C@H](c2ccc(Cl)cc2)SC(=O)N1C(=O)NC1CCCCC1		27.2 µM (active)
CCCN(CCC)c1c([N+](=O)[O-])cc(C(F)(F)F)cc1[N+](=O)[O-]	inactive	
CCOCN(C(=O)CCl)c1c(C)cccc1CC	inactive	
N#Cc1c(Cl)c(Cl)c(Cl)c(C#N)c1Cl	inactive	
CC(C)(C)C(O)C(Oc1ccc(Cl)cc1)n1cncn1 (stereo not given)	inactive	2.82 µM (active) and 5.04 µM (active) and 7.04 µM (active)
C#CCN1C(=O)COc2cc(F)c(N3C(=O)C4=C(CCCC4)C3=O)cc21	inactive	
COc1nn(CSP(=S)(OC)OC)c(=O)s1		50 µM (active)
COC(=O)c1ccccc1CS(=O)(=O)NC(=O)Nc1nc(OC)cc(OC)n1	inactive	
COC(=O)c1ccccc1S(=O)(=O)NC(=O)N(C)c1nc(C)nc(OC)n1	inactive	
Oc1ccc(Cl)cc1Cc1ccccc1	inactive	13.6 µM (active)
COc1cc(OC)nc(NC(=O)NS(=O)(=O)c2cc(NC=O)ccc2C(=O)N(C)C)n1	inactive	
O=S1OCC2C(CO1)C1(Cl)C(Cl)=C(Cl)C2(Cl)C1(Cl)Cl (stereo not given)	inactive	
CCc1ccc(C(=O)NN(C(=O)c2cc(C)cc(C)c2)C(C)(C)C)cc1	inactive	

SMILES	outcome	AC50
CC(C)(C)C(O)/C(=C\c1ccc(Cl)cc1Cl)n1cncn1 (stereo not given)	inactive	
CN1CSC(=S)N(C)C1	inactive	
Cc1cc(C)nc(NC(=O)NS(=O)(=O)c2ccccc2C(=O)OC2COC2)n1	inactive	
Cc1[nH]c(=O)n(C(C)(C)C)c(=O)c1Cl		80.8 µM (active)
COP(=S)(OC)Oc1ccc(SC)c(C)c1		39.3 µM (active)
CCS(=O)(=O)c1cccnc1S(=O)(=O)NC(=O)Nc1nc(OC)cc(OC)n1	inactive	
N#CN	inactive	
O=[N+]([O-])c1c(Cl)c(Cl)c(Cl)c(Cl)c1Cl	inactive	
O=C(O)CCCOc1ccc(Cl)cc1Cl	inactive	
COP(=S)(OC)Oc1ccc([N+](=O)[O-])cc1	inactive	
CCC(C)(NC(=O)c1cc(Cl)c(C)c(Cl)c1)C(=O)CCl (stereo not given)	inactive	
CNC(=O)Oc1cccc(N=CN(C)C)c1	inactive	
O=[N+]([O-])/N=C1\NCCN1Cc1ccc(Cl)nc1	inactive	
CC1(C)C(C=C(Cl)Cl)C1C(=O)OC(C#N)c1ccc(F)c(Oc2ccccc2)c1 (stereo not given)	inactive	
CNC(=O)/C=C(\C)OP(=O)(OC)OC	inactive	
O=C(Nc1ccccc1)Nc1cnns1	inactive	
O=C1c2ccccc2C(=O)N1SC(Cl)(Cl)Cl	inactive	
[2H]C1([2H])[n+]2ccccc2-c2cccc[n+]2C1([2H])[2H]	inactive	
